DT40 TDP1 no CPT: qHTS for Inhibitors of human tyrosyl-DNA phosphodiesterase 1 (TDP1): qHTS in cells in absence of CPT; DT40 Tdp1-/- hTDP1 cells, no CPT, ATP luminescence, 48 h; Potency, µM (doses to about 46.2 µM), for inactives: top-dose activity change, negative = growth inhibition, actives largely listed as inhibitors; 420,000 compounds, 15% hits; also: potency is read from the fitted curve at half-maximal effect; % is scaled to controls: 0 for no effect and ±100 for the full control effect; nearly all actives have a fitted effect of over 55% in size
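Readout: luminescence from CellTiter-Glo after 30 min in the dark at RT. Cells: DT40 Tdp1-/- with stable hTDP1, 400/well. Exposure: compounds alone, ≥48 hr, 37 °C.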
TDP1 cell CPT: growth inhibition of DT40 Tdp1-/-;hTDP1 cells with camptothecin (screen for TDP1 inhibitors); chicken DT40 Tdp1-/-;hTDP1 cells + 20 nM CPT, ATP luminescence, 48 h; Potency, µM (titrated, usually from 46.2 µM), inactives show top-dose activity change, negative = growth inhibition, hits mostly inhibitors; 420,000 compounds, 12% hits; AID 686979; also: potency is read from the fitted curve at half-maximal effect; % is scaled to controls: 0 for no effect and ±100 for the full control effect; nearly all actives have a fitted effect of over 55% in size
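Chicken DT40 Tdp1-/- cells stably complemented with human TDP1 were seeded at 400 cells/well in medium containing 20 nM camptothecin, exposed to pin-transferred compounds, and grown at 37 °C for at least 48 hr. Viability was read as ATP luminescence.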
MCF10A rerep: inducers of DNA re-replication in MCF 10A breast cells; MCF 10A DNA re-replication, Hoechst nuclear intensity, 48 h; Potency, µM (titrated, usually from 46.1 µM), for the others: at the top dose activity, positive = re-replication, most hits filed as activators; 350,000 compounds, 2.9% hits; also: potency is read from the fitted curve at half-maximal effect; % of control where 0% means no effect; nearly all actives have a fitted effect of over 50% in size
BCR signal inh: inhibitors of chronic active B-cell receptor signaling; AID 493014; ABC-DLBCL IkBa-CBG/CBR reporter, luminescence ratio, 4 h; 340,000 compounds, 0.05% hits; Potency, µM (top dose mostly 46.1 µM), without a hit: at the highest dose activity change, negative = inhibition, hits mostly inhibitors; active = well fitted inhibition curve with a large enough effect in the signal ratio, with a control signal flat, not every such curve was filed as active; inconclusive = small, poorly fitted or top-dose-only effect, or effect the other way, or a change in a side signal; the % refers to the signal ratio;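 also: potency is read from the fitted curve at half-maximal effect; plate controls were basal doxycycline-induced cells for no effect and cells given 10 µM MG132 for full effect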
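TMD8 human ABC-DLBCL cells with doxycycline-inducible IκBα–green luciferase fusion and unfused red luciferase, in 0.5% FBS medium; compounds up to 46 uM, 4 h at 37C. Green/red luminescence ratio, filter-overlap corrected, fitted to concentration-response curves.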
IL1B secr inh: blocks inflammasome-driven IL-1 beta release; AID 743279; activity change, % at 57.5 µM; THP-1 LPS/ATP IL-1B secretion, AlphaLISA, 16 h; active compounds read low; 360,000 compounds, 4.7% hits; in the data active = activity change below about -50%; inconclusive = mostly about -30% to -49%; also: % is scaled to controls: 0 for no effect and ±100 for the full control effect
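THP-1 cells pretreated 1 hr with compounds (up to 57.5 uM final), then stimulated with LPS (250 ng/mL final) plus ATP (1.25 mM final); secreted IL-1B measured by AlphaLISA after 16 hr, decreased signal indicating inhibition.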
SW480 rerep: DNA re-replication induction in SW480 cells; SW480 DNA re-replication, Hoechst DNA content imaging, 48 h; Potency, µM (highest dose often 46.1 µM), for inactives: at the highest dose re-replication activation, usual class: activators; AID 624297; 340,000 compounds, 1.8% hits; also: potency is read from the fitted curve at half-maximal effect; % of control where 0% means no effect; nearly all actives have a fitted effect of over 55% in size
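First, 250 cells per well were seeded. Next, compound or vehicle (23 nL) was pinned in, plates sat 48 hr at 37 C. Finally Hoechst was added for 40 min before fluorescence scanning.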
The depositor's hits bear a star; ? = inconclusive; / = no result shown; [ ] = remark or other dose. Only some compounds are listed: those with a hit (about 19% of all), similar ones and a draw of the others. Unless noted, calls follow the shape of the dose curve; as a rule, active = well fitted curve in the direction sought with a large enough effect; inconclusive = small, poorly fitted or top-dose-only effect, or another doubt; inactive = no such curve, though single readings can be large; an effect the other way counts as inactive or inconclusive.

SMILES	DT40 TDP1 no CPT	TDP1 cell CPT	MCF10A rerep	BCR signal inh	IL1B secr inh	SW480 rerep
O=C(O)c1ccccc1C(=O)NCCc1c(C(=O)O)[nH]c2ccc(F)cc12	-4%	2%	0%	6%	26	-3%
Cc1ccc(NNC(=O)Nc2ccc(Cl)cc2)nn1	?	21µM*	3%	?	-12	-2%
CCCC(=O)Nc1ccc2nc(SCC(=O)N3CCCC3)sc2c1	?	-26%	14%	-1%	7	1%
CN1CCN(C(=O)c2cc3ccccc3cc2O)CC1	-12%	-4%	-4%	0%	-8	-6%
CCOC(=O)c1c(C)[nH]c(C)c1S(=O)(=O)N1CCN(c2ccc(F)cc2)CC1	?	-14%	-6%	?	-7	-7%
CCn1ncc(N(C)N)c(Cl)c1=O	-6%	-2%	-25%	1%	-12	-20%
CCc1ccc2[nH]c(=O)c(-c3ccccc3)c(O)c2c1	3%	18%	-1%	7%	6	1%
CCc1nc2ccc(C(=O)N(CC)CCN(C)C)cn2c1N(C)C(=O)c1cccc(OC)c1	0%	-4%	/	/	3	/
Cc1nc2ccccc2n1CCc1nc2c3ccccc3nc(SCc3ccc(C#N)cc3)n2n1	-6%	-16%	/	-17%	/	/
COc1cc(C2C(C#N)=C(N)Oc3cc(C)oc(=O)c32)cc(OC)c1OC (stereo not given)	23µM*	?	15%	14%	16	-4%
CC(C)CC(C(=O)NCC1CCN(Cc2ccc(F)cc2)CC1)N1Cc2ccccc2C1=O (stereo not given)	21µM*	23µM*	/	/	/	/
O=C(NCc1ccc(F)cc1)c1cccc2c1C(=O)c1ccc(N3CCOCC3)cc1S2(=O)=O	?	23µM*	33%	?	-14	-2%
Cc1ccc(NC(=O)Cn2c(=O)n(CCc3ccccc3)c(=O)c3c4c(sc32)CCCC4)cc1C	-3%	8%	/	/	/	/
CCCN1CNc2c(c(=O)[nH]c(=S)n2CCc2c(Cl)cccc2Cl)C1	13µM*	16µM*	/	/	/	/
C[C@H](CO)N1C[C@H](C)[C@@H](CN(C)S(C)(=O)=O)Oc2ccc(NC(=O)CCC(F)(F)F)cc2C1=O	-13%	3%	13%	0%	33	-7%
CC(C)(CO)CNC(=O)CCc1nnc(-c2ccc(-c3ccccc3)cc2)o1	21µM*	?	1%	-14%	-7	2%
COc1cc([N+](=O)[O-])cc(/C=N/NC(=O)c2ccc(NC(=O)c3ccc(C)cc3)cc2)c1O	4.1µM*	2.9µM*	18%	-2%	73	?
O=C(Nc1cccc(-c2nc3ncccc3o2)c1)c1ccccc1	12µM*	?	-1%	?	70	-5%
O=S(=O)(c1ccccc1)N1N=C(c2cccs2)CC1c1cccc(O)c1 (stereo not given)	16µM*	?	3%	0%	?	7%
CC(C)C(=O)Nc1ccc2nc(SCC(=O)N3CCc4ccccc43)sc2c1	4.1µM*	10µM*	/	/	/	/
CCCNC(=O)c1cc(C2CCCN(C(=O)c3ccc(NC(C)=O)cc3)C2)on1 (stereo not given)	-31%	2%	/	/	1	/
Oc1c(C(c2ccccc2F)N2CCN(c3ccccc3F)CC2)sc2nc(-c3ccco3)nn12 (stereo not given)	-24%	-24%	/	9%	/	/
CCOc1cc(C(=S)N2CCOCC2)ccc1OS(=O)(=O)c1ccc(OC)cc1	?	-4%	6%	-5%	-29	0%
Clc1ccc(-c2cc3nc(NCc4cccc(Cl)c4)ccn3n2)cc1	26µM*	?	/	/	18	/
CC(OC(=O)c1cc(=O)[nH]c2ccccc12)C(=O)N1C(C)CCCC1C (stereo not given)	-18%	?	-3%	?	-11	-6%
SMILES	DT40 TDP1 no CPT	TDP1 cell CPT	MCF10A rerep	BCR signal inh	IL1B secr inh	SW480 rerep
COc1ccc(OCC(=O)N2CCC3(CC2)CC(=O)c2ccccc2O3)cc1	?	-24%	7%	-3%	-6	?
Cc1ccc(-n2c(=S)[nH]c3sc4c(c3c2=O)CCc2ccccc2-4)cc1	-23%	-38%	0%	-11%	36	0%
CCCSc1nc2cc(C)c(C)cc2n1CC(C)O (stereo not given)	-5%	-3%	18%	-1%	7	-3%
Cc1ccc(C(=O)NC(=S)N2CCN(C)CC2)cc1	3%	-2%	-8%	4%	22	-8%
O=C(NCc1cccnc1)c1cc(C2CCCCN2C(=O)c2ccccc2)on1 (stereo not given)	?	?	/	/	14	/
COc1cc(NC(=O)CSc2c3c(nc4ccccc24)CCC3)cc(OC)c1OC	?	?	0%	?	-60*	46%
COc1cc(OC)cc(-c2cc3nc(C)cc(N4CCN(C(=O)c5ccco5)CC4)n3n2)c1	/	/	/	-26%	/	/
CCOc1ccc(S(=O)(=O)N2CCCC(C(=O)N3CCCC3)C2)cc1 (stereo not given)	?	-4%	-1%	6%	19	-2%
CC(NC(=O)c1ccco1)c1nc(-c2ccc(C(C)(C)C)cc2)no1 (stereo not given)	21µM*	21µM*	5%	-3%	0	-7%
CCN(CC)c1ccc(/C=N/NC(=O)Cc2nnc(NC(=O)Nc3ccccc3)s2)cc1	21µM*	?	?	0%	14	7%
O=C(C1CCC(CNc2nc(=S)[nH]c3ccccc23)CC1)N1CCN(c2ccccn2)CC1 (stereo not given)	18µM*	18µM*	6%	1%	?	2%
Cc1cccc(CCNC(=O)c2nc(-c3ccc(Cl)cc3)n3c2CCCCC3)c1	9.2µM*	10µM*	/	/	/	/
CN(C)CCCN1c2ccccc2Sc2ccc3ccccc3c21	?	?	?	/	-102*	?
Cc1ccc2nc(SCC(=O)Nc3ccc4c(c3)OCCO4)[nH]c2c1	?	-25%	-9%	?	-14	2%[9.22 µM]
O=C(CS(=O)(=O)Cc1ccccc1)NCc1ccccc1Cl	17%	-4%	6%	-1%	?	-2%
COc1cc(/C=C(\C(=O)O)c2ccc(S(=O)(=O)N3CCCC3)s2)ccc1OCCC(C)C	?	23µM*	2%	/	0	-3%
Cc1nonc1C1CCCN1C(=O)c1cc(COc2ccc(F)cc2Cl)on1 (stereo not given)	?	?	-5%	-12%	-24	11%
NC(=NCCc1ccccc1)NS(=O)(=O)c1ccccc1F	-25%	-8%	3%	-1%	10	-3%
CCOC(=O)c1cnc2c(OC)cccc2c1Nc1ccc2c(c1)OCCO2	?	?	?	?	5	?

Source: PubChem (National Center for Advancing Translational Sciences (NCATS))
